# Data as given in PubChem BioAssay (NCATS).
# “And” between values parts separate entries of the source, which are not always exact repeats. Equal entries are not always repeated. Records with an inconclusive call do not appear. The source made the active and inactive calls. Unless noted, the call rests on the fitted dose curve; in most records, active means well fitted curve in the direction sought with a large enough effect; inconclusive means small, poorly fitted or top-dose-only effect, or another doubt; inactive means no such curve, though single readings can be large; an effect the other way counts as inactive or inconclusive.
# Key:
# [1] = qHTS drug screen for cell cycle checkpoint inhibitors in PARPi-resistant BRCA-mutant ovarian cancer cell lines. (AID 1963452; calls by dose curve; further: potency means the concentration at half of the fitted maximal effect); conditions: PEO1/OlaR viability, CellTiter-Glo luminescence, 96 h; for Z-AUC: stronger effect = lower value
# In short: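 PEO1, PEO4 and PEO1/OlaR ovarian cancer cells, 600 per well, exposed 96 h at 37C to a dilution series. Viability read by CellTiter-Glo luminescence, normalized to DMSO and empty wells; activity summarized as Z-AUC.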
# [2] = qHTS profiling for inhibitors of Plasmodium falciparum proliferation (AID 504749); further: potency means the concentration at half of the fitted maximal effect;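 on activity, negative = inhibition: 0% = DMSO vehicle and full inhibition = artemisinin control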; on all read-outs here: nearly all actives have a fitted effect of over 60% in size; conditions: P. falciparum in erythrocytes, SYBR Green DNA, 72 h; for activity, negative = inhibition: at 28.7 µM (top of the series)
# In short: (§1)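 Infected RBCs, 0.3% parasitemia/2.5% Hct final; cpd 72 h, 37 C, 5% CO2; lysis buffer with saponin/triton/SYBR Green I, o/n RT dark; FI 485/535; norm. to artemisinin (0.29 uM) and DMSO.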
# [3] = system: 3D7; test: as above; conditions: P. falciparum in erythrocytes, SYBR Green DNA, 72 h; series mostly up to 28.7 µM
# In short: as §1
# [4] = system: 7G8; test: as above; conditions: P. falciparum in erythrocytes, SYBR Green DNA, 72 h; series mostly up to 28.7 µM
# In short: as §1
# [5] = system: AA1029; test: as above; conditions: P. falciparum in erythrocytes, SYBR Green DNA, 72 h; series mostly up to 28.7 µM
# In short: as §1
# [6] = system: AS120; test: as above; conditions: P. falciparum in erythrocytes, SYBR Green DNA, 72 h; series mostly up to 28.7 µM
# In short: as §1
# [7] = system: ATS189; test: as above; conditions: P. falciparum in erythrocytes, SYBR Green DNA, 72 h; series mostly up to 28.7 µM
# In short: as §1
# [8] = molecular target: Nuclear receptor subfamily 1 group I member 2 (Homo sapiens) (UniProt O75469); test: Dual reporter qHTS for agonist of Pregnane X Receptor (hPXR) against the NCATS DSHEA and TCM libraries: Luminescence readout (AID 1920059); conditions: hPXR dual reporter cells, luciferase luminescence agonist; series mostly up to 40 µM; further: 0% is about no effect
# In short: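 Luminescent PXR reporter read (ONE-Glo) after a CellTiter-Fluor viability read, following 24 h, 37C treatment of HepG2 cells stably carrying hPXR-Luc.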
# [9] = molecular target: Nuclear receptor subfamily 1 group I member 2 (Homo sapiens) (UniProt O75469); test: Dual reporter qHTS for antagonist of Pregnane X Receptor (hPXR) against the NCATS DSHEA and TCM libraries: Luminescence Readout (AID 1920060); conditions: hPXR dual reporter cells, luciferase luminescence, antagonist mode; series mostly up to 40 µM;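 further: HepG2 cells carrying hPXR luciferase reporter stimulated with rifampicin at 2 µM; 0% is about no effect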
# In short: (§2)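 In antagonist mode, 2 uM rifampicin was added to hPXR-Luc HepG2 cells alongside test substances, incubated 24 h at 37 C; luminescence gave reporter activity, and CellTiter-Fluor fluorescence (405/540 nm) gave viability.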
# [10] = Dual reporter qHTS for antagonist of Pregnane X Receptor (hPXR) against the NCATS DSHEA and TCM libraries: Fluorescence Readout (AID 1920061); conditions: PXR dual reporter cells, antagonist mode; series mostly up to 40 µM; further: 0% is about no effect
# In short: as §2
# [11] = measured here: PEO1 parental Z-AUC
# Nuclear receptor subfamily 1 group I member 2 (Homo sapiens), sequence (O75469 whole entry, looked up): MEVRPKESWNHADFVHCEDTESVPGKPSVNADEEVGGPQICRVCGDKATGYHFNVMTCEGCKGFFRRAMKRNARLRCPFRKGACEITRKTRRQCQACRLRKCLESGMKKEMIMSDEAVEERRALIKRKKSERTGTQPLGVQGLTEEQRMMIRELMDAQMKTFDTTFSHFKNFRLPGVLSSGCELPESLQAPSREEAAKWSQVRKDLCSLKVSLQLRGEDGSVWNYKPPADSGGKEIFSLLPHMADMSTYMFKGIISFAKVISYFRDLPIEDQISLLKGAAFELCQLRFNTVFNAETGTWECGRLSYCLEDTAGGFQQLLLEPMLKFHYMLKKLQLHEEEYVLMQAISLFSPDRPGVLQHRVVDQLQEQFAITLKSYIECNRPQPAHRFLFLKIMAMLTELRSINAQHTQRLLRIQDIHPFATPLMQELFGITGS
smiles,measurement,setting,value
CC(=O)OCC(=O)[C@@]1(O)CC[C@H]2[C@@H]3CCC4=CC(=O)CC[C@]4(C)[C@H]3C(=O)C[C@@]21C,Z-AUC,[1],-1.11 (inactive)
same,Z-AUC,[1]; [11],-0.142
same,Z-AUC,[1]; measured here: PEO4 Z-AUC,-0.613
CN1CCC[C@@H]1Cc1c[nH]c2ccc(CCS(=O)(=O)c3ccccc3)cc12,"activity, negative = inhibition",[2]; parasite line A,-0.0666% (inactive)
same,"activity, negative = inhibition",[2]; parasite line B,-10.1% (inactive)
same,Potency,[3],inactive
same,Potency,[4],6.31 µM (active)
CNCCC(Oc1ccc(C(F)(F)F)cc1)c1ccccc1 (stereo not given),"activity, negative = inhibition",[2]; parasite line A,-5.44% (inactive)
same,"activity, negative = inhibition",[2]; parasite line B,-9.25% (inactive)
same,Potency,[3],inactive
same,Potency,[4],11.2 µM (active)
O=c1cc(CO)occ1O,"activity, negative = inhibition",[2]; parasite line A,1.47% (inactive)
same,"activity, negative = inhibition",[2]; parasite line B,-0.837% (inactive)
same,Potency,[3],inactive
same,Potency,[4],inactive
same,Potency,[5],inactive
same,Potency,[6],inactive
same,Potency,[7],inactive
O=C(O)c1ccccc1O,outcome,[8],inactive
same,outcome,[9],inactive
same,outcome,[10],inactive
same,"activity, negative = inhibition",[2]; parasite line A,0.135% (inactive)
same,"activity, negative = inhibition",[2]; parasite line B,11.3% (inactive)
same,Potency,[3],inactive
same,Potency,[4],inactive
same,Potency,[5],inactive
same,Potency,[6],inactive
same,Potency,[7],inactive
OC[C@H]1O[C@@H](O[C@@H]2[C@@H](CO)O[C@](O)(CO)[C@H]2O)[C@H](O)[C@@H](O)[C@H]1O,Z-AUC,[1],-0.433 (inactive)
same,Z-AUC,[1]; [11],-0.31
same,Z-AUC,[1]; measured here: PEO4 Z-AUC,-0.255
CC(=O)O[C@@]12CO[C@@H]1C[C@H](O)[C@@]1(C)C(=O)[C@H](O)C3=C(C)[C@@H](OC(=O)[C@H](O)[C@@H](NC(=O)OC(C)(C)C)c4ccccc4)C[C@@](O)([C@@H](OC(=O)c4ccccc4)[C@H]21)C3(C)C,Potency,[1],0.0087 µM (active)
same,Z-AUC,[1]; [11],-2.65
same,Z-AUC,[1]; measured here: PEO4 Z-AUC,-3.1
CC12CCC(CC1)C(C)(C)O2,outcome,[8],inactive
same,outcome,[9],inactive
same,outcome,[10],inactive
same,"activity, negative = inhibition",[2]; parasite line A,9.21% (inactive)
same,"activity, negative = inhibition",[2]; parasite line B,-14.4% (inactive)
same,Potency,[3],inactive
same,Potency,[4],inactive
same,Potency,[5],inactive
same,Potency,[6],inactive
same,Potency,[7],inactive
CN(C)CCN(Cc1ccccc1)c1ccccn1,"activity, negative = inhibition",[2]; parasite line A,-2.14% (inactive)
same,"activity, negative = inhibition",[2]; parasite line B,9.22% (inactive)
same,Potency,[3],inactive
same,Potency,[4],inactive
COc1ccc2[nH]c(S(=O)Cc3ncc(C)c(OC)c3C)nc2n1 (stereo not given),Z-AUC,[1],-1.06 (inactive)
same,Z-AUC,[1]; [11],-0.26
same,Z-AUC,[1]; measured here: PEO4 Z-AUC,0.544
same,Potency,[2]; parasite line B,10 µM (active)
same,Potency,[3],10 µM (active)
same,Potency,[4],11.2 µM (active)
same,Potency,[6],8.91 µM (active)
NC(N)=NCCC[C@H](N)C(=O)O,outcome,[8],inactive
same,outcome,[9],inactive
same,outcome,[10],inactive
O=C1Nc2ccc(Cl)cc2[C@@](C#CC2CC2)(C(F)(F)F)O1,Z-AUC,[1],-0.995 (inactive) and -0.662 (inactive)
same,Z-AUC,[1]; [11],-0.432 and 0.539
same,Z-AUC,[1]; measured here: PEO4 Z-AUC,-0.62 and -0.612
Cc1c(O)cccc1C(=O)N[C@@H](CSc1ccccc1)[C@H](O)CN1C[C@H]2CCCC[C@H]2C[C@H]1C(=O)NC(C)(C)C,Z-AUC,[1],-0.819 (inactive)
same,Z-AUC,[1]; [11],-0.979
same,Z-AUC,[1]; measured here: PEO4 Z-AUC,-1.07
same,Potency,[2]; parasite line B,7.94 µM (active)
same,Potency,[3],12.6 µM (active)
same,Potency,[6],10 µM (active)
CC[C@H]1CN2CCc3cc(OC)c(OC)cc3[C@@H]2C[C@@H]1C[C@H]1NCCc2cc(OC)c(OC)cc21,Z-AUC,[1],-0.485 (inactive)
same,Z-AUC,[1]; [11],-0.835
same,Z-AUC,[1]; measured here: PEO4 Z-AUC,-0.876
CCN(CC)CCNC(C(=O)OCCC(C)C)c1ccccc1 (stereo not given),"activity, negative = inhibition",[2]; parasite line A,6.18% (inactive)
same,"activity, negative = inhibition",[2]; parasite line B,14.1% (inactive)
same,Potency,[3],inactive
same,Potency,[4],12.6 µM (active)
CCN(CC)CCCC(C)Nc1c2ccc(Cl)cc2nc2ccc(OC)cc12 (stereo not given),Z-AUC,[1],-0.243 (inactive)
same,Z-AUC,[1]; [11],-1.15
same,Z-AUC,[1]; measured here: PEO4 Z-AUC,-1.09
C[C@H]1O[C@@H](n2cc(F)c(=O)[nH]c2=O)[C@H](O)[C@@H]1O,Z-AUC,[1],0.97 (inactive)
same,Z-AUC,[1]; [11],1.13
same,Z-AUC,[1]; measured here: PEO4 Z-AUC,1.52
same,"activity, negative = inhibition",[2]; parasite line A,3.03% (inactive)
same,"activity, negative = inhibition",[2]; parasite line B,4.84% (inactive)
same,Potency,[3],inactive
same,Potency,[4],inactive
same,Potency,[5],inactive
same,Potency,[6],inactive
same,Potency,[7],inactive
COc1ccccc1O,"activity, negative = inhibition",[2]; parasite line A,6.24% (inactive)
same,"activity, negative = inhibition",[2]; parasite line B,17.1% (inactive)
same,Potency,[3],inactive
same,Potency,[4],inactive
same,Potency,[5],inactive
same,Potency,[6],inactive
same,Potency,[7],inactive
CCCCc1ncc(/C=C(\Cc2cccs2)C(=O)O)n1Cc1ccc(C(=O)O)cc1,"activity, negative = inhibition",[2]; parasite line A,6.94% (inactive)
same,"activity, negative = inhibition",[2]; parasite line B,4.94% (inactive)
same,Potency,[3],inactive
same,Potency,[4],inactive
same,Potency,[5],inactive
same,Potency,[6],inactive
same,Potency,[7],inactive
CCCOC(=O)c1ccccc1,"activity, negative = inhibition",[2]; parasite line A,-2.05% (inactive)
same,"activity, negative = inhibition",[2]; parasite line B,2.76% (inactive)
same,Potency,[3],inactive
same,Potency,[4],inactive
same,Potency,[5],inactive
same,Potency,[6],inactive
same,Potency,[7],inactive
COc1ccc(Cl)cc1C(=O)NCCc1ccc(S(=O)(=O)NC(=O)NC2CCCCC2)cc1,"activity, negative = inhibition",[2]; parasite line A,10.8% (inactive)
same,"activity, negative = inhibition",[2]; parasite line B,8.21% (inactive)
same,Potency,[3],inactive
same,Potency,[4],inactive
same,Potency,[5],inactive
same,Potency,[6],inactive
same,Potency,[7],inactive
